TRPV1 PAM: enhances activation of the human vanilloid receptor TRPV1 | Q8NER1 | TRPV1-expressing cells, Fluo-8 calcium influx, capsaicin EC20 potentiation | potentiation, % at 8.33 µM | 320,000 tested, 0.02% active | AID 540277; in the data active = potentiation above about 80%; inconclusive = between about 30% and that limit; also: 0% is about no effect
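Cells expressing TRPV1 were dye-loaded with Fluo-8 and read kinetically: 10 s baseline, 3 min after compound (agonist portion), then 2 min after EC20 capsaicin (allosteric enhancer portion). Calcium-bound dye fluorescence at 480/520 nm.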
KCNH2 3.1 inh: blocks the human KCNH2 3.1 channel isoform | U2OS KCNH2 3.1, thallium flux FluxOr; active compounds read low | AID 720553 | 340,000 tested, 0.95% active | activity change, % (tested at about 1.8 µM);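 active = maximum activity change below -70%; inconclusive = maximum activity change from -70% to -50%; inactive = maximum activity change above -50%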;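 also: thallium influx rate constant from kinetic fluorescence after stimulation buffer; % is scaled to controls: 0 for no effect and ±100 for the full control effect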
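Normalized rate constant (relative to positive and negative DMSO controls) derived from a 2 min kinetic fluorescence read after stimulation; U2OS cells expressing the 3.1 isoform via virus at 1.77 x 10^8 /mL.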
TRPV1 ag: human TRPV1 agonism; Q8NER1; TRPV1-expressing cells, Fluo-8 calcium influx, agonist mode; activation, % at 8.33 µM; 320,000 tested, 0.19% active; AID 540275; in the data active = activation above about 80%; inconclusive = between about 30% and that limit; also: 0% is about no effect
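TRPV1-expressing cells were cultured overnight at 35.5C and loaded with Fluo-8 calcium dye for 40 to 90 min at room temperature. After a 10 s baseline, compound was added and calcium influx was read kinetically for 3 min (ex 480/em 520 nm).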
hERG WT inh: inhibitors of human wildtype KCNH2 potassium channel. Q12809. U2OS, BacMam KCNH2, thallium flux FluxOr; active compounds read low. activity change, % at 1.84 µM. 340,000 tested, 0.37% active;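 active = maximum activity change below -70%; inconclusive = maximum activity change between -70% and -50%; inactive = maximum activity change above -50%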; also: % is scaled to controls: 0 for no effect and ±100 for the full control effect
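U2OS cells transduced with wild-type KCNH2 virus are loaded with FluxOr dye for 45 min, and thallium flux is measured in kinetic reads before and after stimulation buffer. Rate constants are normalized to DMSO controls.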
* marks the source's active call; other numbers are inactive results; ? = inconclusive; . = not tested or not shown. An excerpt weighted towards active compounds, which were near 1.2% of everything screened.

SMILES	TRPV1 PAM	KCNH2 3.1 inh	TRPV1 ag	hERG WT inh
O=C(CN1CCC(Cc2ccccc2)CC1)N1CCc2ccccc2C1	4	-90*	-4	-35
CCCCN(CCCC)CCCNC(=O)C12CN(Cc3ccccc3)CC1C(c1cccc([N+](=O)[O-])c1)=NO2 (stereo unspecified)	22	-87*	1	-76*
COCCCn1c(SCC(=O)Nc2ccc(C)cc2)nc2ccccc2c1=O	-5	-14	24	3
c1ccc(-c2cnn3c(-c4ccccc4)c(-c4ccccc4)nc3n2)cc1	-3	-89*	?	-135*
CN1C(=O)C(C)(C)N(C(=O)c2cccc([N+](=O)[O-])c2)c2ccccc21	9	-100*	?	0
COc1cc(NS(=O)(=O)c2ccc(NC(=S)NC(=O)CC(C)C)cc2)nc(OC)n1	27	-31	-2	-118*
COc1ccc(CCc2nnc(CCC(=O)N(C)Cc3ccncc3C)o2)cc1	-1	-72*	2	1
CCOc1ccc(OCc2ccc(C(=O)N/N=C(\C)c3ccccn3)cc2)cc1	1	-12	6	-72*
COc1ccc(Cn2nnnc2C(c2ccc(C)cc2)N2CCN(C3CCCC3)CC2)cc1 (stereo unspecified)	6	-73*	0	16
O=C(NNC(=O)c1ccccc1O)c1ccc(Br)cc1	-15	4	16	4
CN(C)S(=O)(=O)c1ccc(NC(=O)Cn2nc(-c3ccc4c(c3)OCCO4)ccc2=O)cc1	.	9	.	-6
O=C(c1cc(-c2ccc(Cl)cc2)n(-c2ccc(Cl)cc2)n1)N1CCOCC1	-16	-98*	?	-70*
Cc1cccc(N2CCN(C(=O)N3CCCCC3)CC2)c1C	-2	-26	82*	-3
Cc1ccccc1C(=O)N1CCC(C(=O)N(CC(C)C)c2c(N)n(Cc3ccccc3)c(=O)[nH]c2=O)CC1	-1	-14	3	3
CCCCC(CCc1ccccn1)C(=O)c1ccccc1 (stereo unspecified)	.	4	.	2
C#CCNC(=O)C1CCN(c2ccc(S(=O)(=O)N3CCOCC3)cc2Cl)CC1	-11	-2	82*	-3
O=C(Cn1cc(Cl)ccc1=O)c1ccc(Cl)cc1	-4	.	8	-134*
CO/N=C/c1ccc(N2CCN(C(=O)c3cccc(C(F)(F)F)c3)CC2)c([N+](=O)[O-])c1	20	-37	6	-243*
O=C(c1ccccc1)c1ccc(Oc2ccc([N+](=O)[O-])cc2[N+](=O)[O-])cc1	.	-26	.	-9
CC(Sc1ccc(S(=O)(=O)N2CCN(C)CC2)cn1)C(=O)Nc1cccc(Cl)c1Cl (stereo unspecified)	.	-14	.	28
CCCCNc1c(-c2ccc(-c3ccc(C(C)=O)cc3)c(OC)c2)nc2cc(C)ccn12	.	-71*	.	-15
COc1ccc(-c2cc(C(=O)Nc3cc(Cl)ccc3OC)no2)cc1	-5	-9	0	-9
OCC[C@@H]1C[C@H](O)[C@@H](O)[C@@]2(OCCc3ccccc32)O1	-8	4	-1	4
Cn1c(CCN2CCN(c3ccccn3)CC2)nc2cc(NC(=O)COc3ccc(Cl)cc3)ccc21	28	-74*	0	-17
CC(=O)Nc1ccc(Sc2ncccc2C(=O)Nc2cc(Cl)cc(Cl)c2)cn1	8	-7	-1	-11
SMILES	TRPV1 PAM	KCNH2 3.1 inh	TRPV1 ag	hERG WT inh
CCN(CC)CCCN(C(=O)c1cccs1)c1nc(-c2ccc(OC)cc2)cs1	0	?	6	27
Cc1ccc(C)c(OCCC(=O)N2CCN(S(=O)(=O)c3ccc([N+](=O)[O-])cc3)CC2)c1	-19	-139*	?	16
COc1ccc(N2CCN(CC(O)COc3ccc(F)cc3)CC2)cc1 (stereo unspecified)	16	-42	-5	18
COc1ccc(Cc2nnc(NCCO)[nH]c2=O)cc1	-1	16	1	-14
N#C/C(=C\c1ccc(F)c(Cl)c1)S(=O)(=O)c1ccccn1	1	-1	-2	11
C=CCn1c(=O)c(C(C)=O)cn(N(C)c2ncc(C(F)(F)F)cc2Cl)c1=O	-4	-114*	7	-2
CN(CC(=O)Nc1cc(Cl)ccc1-n1cncn1)Cc1ccccc1N1CCOCC1	.	-7	.	20
CCN(CC(=O)NCc1ccncc1)S(=O)(=O)c1ccccc1	2	13	-3	38
